High-throughput results from PubChem.
VDR inhibitor = blocks the human vitamin D receptor. 0.93% of 400,000 active. P11473. VDR-SRC2-3 peptide fluorescence polarization, 2 h. AID 504847. Potency, µM, inactives show max response, negative = inhibition, hits mostly inhibitors; also: % is scaled to controls: 0 for no effect and ±100 for the full control effect
Target sequence (P11473 whole entry, looked up): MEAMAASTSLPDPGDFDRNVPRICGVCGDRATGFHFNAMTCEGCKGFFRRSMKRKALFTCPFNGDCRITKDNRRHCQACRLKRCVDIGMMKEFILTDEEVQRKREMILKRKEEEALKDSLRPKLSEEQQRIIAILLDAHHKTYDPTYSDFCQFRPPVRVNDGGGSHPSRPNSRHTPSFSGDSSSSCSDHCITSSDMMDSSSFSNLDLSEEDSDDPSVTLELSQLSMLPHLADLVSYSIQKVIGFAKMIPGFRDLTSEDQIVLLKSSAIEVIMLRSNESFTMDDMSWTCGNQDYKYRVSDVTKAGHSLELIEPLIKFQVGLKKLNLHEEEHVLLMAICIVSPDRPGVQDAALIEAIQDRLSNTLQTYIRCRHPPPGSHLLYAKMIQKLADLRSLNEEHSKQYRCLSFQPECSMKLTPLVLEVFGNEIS
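Reagent solutions, kept cold and dark, are dispensed first; compounds are then pinned in at 23 nl, plates briefly spun, and incubated 2 h at ambient temperature. Inhibition of VDR–SRC2-3 peptide binding is read by fluorescence polarization.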
G9a inh = inhibitors of human histone lysine methyltransferase G9a. AID 504332. Potency, µM (highest dose often 102 µM), inactives show at the top dose activity, negative = inhibition, usual class: inhibitors. G9a H3K9 monomethylation, AlphaScreen, 2 h. Q96KQ7. 8.8% of 350,000 active; also: % is scaled to controls: 0 for no effect and ±100 for the full control effect; nearly all actives have a fitted effect of over 75% in size
Target sequence (Q96KQ7 913-1193 limits assumed): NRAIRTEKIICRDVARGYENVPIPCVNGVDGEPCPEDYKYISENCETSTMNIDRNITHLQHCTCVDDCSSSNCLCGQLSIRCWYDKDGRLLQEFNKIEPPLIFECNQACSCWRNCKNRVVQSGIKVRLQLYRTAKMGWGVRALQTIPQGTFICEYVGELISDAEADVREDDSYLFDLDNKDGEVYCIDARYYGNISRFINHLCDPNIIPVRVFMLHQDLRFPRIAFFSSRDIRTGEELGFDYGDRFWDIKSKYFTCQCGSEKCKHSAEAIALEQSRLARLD
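Methyltransferase reactions run at room temperature for 2 h (20 nM enzyme, 500 nM biotin-H3K9 peptide, 20 uM SAM) after a 15 min compound preincubation; product detected by AlphaScreen beads and anti-H3K9me1 antibody.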
Sfp PPTase inh = blocks B. subtilis Sfp PPTase activity; Potency, µM, for inactives: largest response in the series, negative = inhibition, hits mostly inhibitors; AID 1490; Q9F4F7; Biochemical Sfp PPTase activity, qHTS; 3.5% of 310,000 active;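 also: the enzyme is Sfp with the accession as filed and its product quenches rhodamine fluorescence; 0% = enzyme reaction without inhibitor and -100% = no enzyme wells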
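Fluorescence-quenching assay: 15 nM Sfp-PPTase preincubated 15 min at room temperature with compound, then 5 uM rhodamine-CoA and 12.5 uM BHQ-2-labelled YbbR peptide added. Fluorescence (ex 525/em 598 nm) read at start and after 30 min; difference gives rate.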
12-LOX inh = inhibitors of human 12S-lipoxygenase ALOX12. P18054. purified 12hLO, xylenol orange hydroperoxide absorbance. Potency, µM (series often up to 108 µM), for the others: at the top dose activity change, negative = inhibition, actives largely listed as inhibitors. 1.1% of 580,000 active. AID 1671190; also: % is scaled to controls: 0 for no effect and ±100 for the full control effect
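Hydroperoxide product was detected by ferrous iron/xylenol orange as the 573 to 405 nm absorbance ratio. Arachidonic acid at 40 uM (final) was turned over for 30 min at room temperature by 150 nM human 12hLO, pH 7.0 Hepes buffer, after 15 min compound preincubation.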
GRP78 ERSR act = inducers of ER stress response in human glioma cells. 0.02% of 420,000 active. U87-MG GRP78 promoter luciferase reporter, 16 h. AID 602332. Potency, µM, without a hit: at the highest dose activation, most hits filed as activators; also: series mostly up to about 76 µM; % of control where 0% means no effect; nearly all actives have a fitted effect of over 35% in size
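Stably transfected U87-MG glioma cells carrying a GRP78-based luciferase sensor; 16 h compound incubation. Luminescence end-point read 10 min after Bright-Glo addition at room temperature.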
The depositor's hits bear a star; i = inactive; ? = inconclusive; / = no result shown; [ ] = another dose, or the depositor's remark. This is one part of a sample in which hits are shown more often than they occur. Calls follow the shape of the dose curve; as a rule, active = well fitted curve in the direction sought with a large enough effect; inconclusive = small, poorly fitted or top-dose-only effect, or another doubt; inactive = no such curve, though single readings can be large; an effect the other way counts as inactive or inconclusive. Potency is read from the fitted curve at half-maximal effect.

SMILES	VDR inhibitor	G9a inh	Sfp PPTase inh	12-LOX inh	GRP78 ERSR act
COc1ccc(-n2sc3ccc(F)cc3c2=O)cc1	?	0%[0.501 µM]	/	1.1µM*	-11%
COc1ccc(/C=N/NC(=O)CCn2c3ccccc3c3ccccc32)cc1O	-5%	13%[59 µM]	10%	1%	-1%
COc1cccc(OC)c1OC(=O)COc1ccc2oc3c(c2c1)CCCC3	/	/	/	-30%	/
CC(C)CC(=O)NC(=S)Nc1ccc(S(=O)(=O)N2CCCC2)cc1	-19%	14µM*	11%	-24%	-1%
COc1cccc(CN2C(=O)N(c3cccc(OC)c3)S(=O)(=O)c3ccccc32)c1	/	/	/	-66%	/
O=C(CSCc1nc2ccccc2s1)NC1CCCCC1	/	/	/	-22%	/
Cc1ccc(NC(=O)CCC2CCCCC2)c(NC(=O)c2ccco2)c1	/	/	/	3.5µM*	/
O=C(N/N=C/c1ccc([N+](=O)[O-])o1)c1cc2ccccc2o1	1%	50µM*	7%	-22%	-8%
O=C1CC(N2CCN(C3CC(=O)N(CCc4ccccc4)C3=O)CC2)C(=O)N1CCc1ccccc1 (centres undefined)	3%	-21%	15%	3%	-5%
C#CCn1cc(/C=N/Nc2nc3ccccc3[nH]2)c2ccccc21	10%	50µM*	11µM*	?	?
O=C(CSc1nc2ccccc2nc1N1CCCC1)NCc1ccc(F)cc1	/	/	/	-27%	/
CCN1CCN(C2(C(=O)N3CCC(COC)C3)Cc3ccccc3C2)CC1 (centres undefined)	/	/	/	9%	/
COc1ccc(NS(=O)(=O)NC(=O)c2cn(C)c3ccccc23)cc1	8%	?	18%	-17%	-10%
NCCNCCN	16µM*	/	3.2µM*	/	-4%
O=c1cc(-c2ccccc2)sc2nnc(-c3ccccc3F)n12	/	/	/	23%	/
O=C(NC(=S)Nc1ccccn1)c1ccccc1	-2%	50µM*	?	?	-7%
O=C(CCS(=O)(=O)c1ccc(Br)cc1)Nc1ccc(F)cc1F	1%	2%[59 µM]	/	-2%	-3%
CN1CCN(C(=S)c2ccc(N(C)C)cc2)CC1	?	?	-5%	-10%	1%
COc1ccc(NC(=S)NCc2cccn2C)cc1	-4%	50µM*	?	-3%	-1%
CCn1c2c(c(=O)[nH]c1=O)C(c1ccc(C(=O)O)cc1)C1=C(N2)c2ccccc2C1=O (centres undefined)	/	/	/	-30%	/
CC(=O)n1cc(Nc2ccccc2C(=O)O)c2ccccc21	-10%	40µM*	7%	?	-2%
O=C(c1ccc(Cl)cc1)N1CCC(N2CCC(C(=O)N3CCOCC3)CC2)CC1	-9%	16%	12%	-3%	-3%
CSCCCN1CCC2(CC1)CCN(Cc1ccsc1)CC2CO (centres undefined)	/	/	/	24%	/
COc1ccc(CC(=O)OCC(=O)Nc2ccc(N3CCOCC3)cc2)cc1	-6%	50µM*	10%	3%	1%
N#Cc1ccc(COn2nnc3ccccc32)cc1	-2%	89µM*	22%	-8%	10%
SMILES	VDR inhibitor	G9a inh	Sfp PPTase inh	12-LOX inh	GRP78 ERSR act
O=C1N(CCCCOc2ccccc2)c2ccccc2NC12CCNCC2	/	/	/	59%	/
O=C(c1ccc([N+](=O)[O-])s1)N1CCN(c2cccc(Cl)c2)CC1	-11%	22µM*	-6%	-16%	-2%
CN(C)c1ccc(C2/C(=C(/O)c3ccccc3)C(=O)C(=O)N2CCCC(=O)O)cc1 (centres undefined)	-16%	?	14%	-10%	-1%
Cc1cccc(C(=O)Oc2cccc(Br)c2)c1C	/	/	/	-3%	/
COc1ccc(-c2cc(=O)c3cc(OC(C)=O)ccc3o2)cc1	/	/	/	36%	/
CONC(=O)c1cccc(C#N)c1	/	/	/	7%	/
O=C(NCc1ccc2c(c1)OCO2)c1ccc(N2CCCCCC2)c([N+](=O)[O-])c1	0%	35µM*	14%	-24%	6%
CCN(CC)CCN(Cc1cc2cc(C)ccc2[nH]c1=O)C(=S)NCc1ccco1	-8%	-33%[59 µM]	56µM*	-18%	-6%
O=S(=O)(c1ccc(Cl)cc1)N1CN(CC2CCCO2)c2nc3ccccc3nc21 (centres undefined)	-9%	40µM*	3%	-20%	14%
COCc1cn(C[C@H]2C[C@@H](NCc3cccc4c3OCO4)[C@H](O)[C@@H]2O)nn1	/	/	/	3%	/
N#Cc1c(Cl)nc(-c2ccncc2)nc1-c1ccccc1	-18%	28µM*	-5%	-7%	2%
Cc1cc(C)c2cc(C(=O)O)[nH]c2c1	/	/	/	-19%	/
O=C(O)CNS(=O)(=O)c1ccc(C(=O)/C=C/c2ccc(Cl)cc2)cc1	/	/	/	-13%	/
COc1cc2c3c(c1)/C(=C1/SC(NC(C)=O)=NC1=O)C(=O)N3C(C)(C)C=C2C	?	?	35µM*	?	-5%
Cn1c(-c2ccc(F)cc2)cnc1NCc1ccccc1F	-4%	40µM*	?	?	-1%
S=C(NCc1ccccc1)NCc1ccc(CNC(=S)NCc2ccccc2)cc1	-12%	2%[59 µM]	9%	25µM*	-4%
CSc1oc(-c2ccccc2)nc1S(=O)(=O)c1ccc(C)cc1	-4%	56µM*	3%	-9%	-3%
Cc1cccc(N2CCN(C(=O)C3CCN(c4nnc(-n5cccc5)s4)CC3)CC2C)c1 (centres undefined)	-12%	50µM*	-13%	154%	-2%
CCc1ccc(Nc2n[n+](-c3ccccc3)c(-c3ccc(SC)cc3)s2)cc1	-8%	45µM*	6%	?	-4%
O=C(Nc1ccc(S(=O)(=O)N2CCCC2)cc1)c1ccc(OCC2CCCO2)cc1 (centres undefined)	7%	-13%	10%	-2%	-3%
COc1ccc(/C=N/OCC(=O)OCC(=O)N(C)c2ccccc2)cc1	-16%	50µM*	/	-19%	-1%
CN(C)C(=O)c1cnc(Cc2c[nH]c3ccccc23)c(I)c1	/	/	/	14µM*	/
Cc1ccc(/C=C2\SC(=S)N(CCCC(=O)Nc3ccccc3C(=O)O)C2=O)cc1	?	94%	5%	?	-17%
Cc1cc(C)cc(N2C(=O)C=CC2=O)c1	40µM*	/	/	?	-14%
CCOc1cc(CNc2ccc(N3CCN(C(C)=O)CC3)cc2)cc(Br)c1OC	-24%	28µM*	?	?	-4%
COCc1[nH]c(=S)[nH]c(=O)c1C	10%	?	79µM*	?	-3%
COc1ccc(-c2cc(C[C@H]3CNCC[C@H]3CC(=O)NCc3ccccc3)no2)cc1	/	/	/	-27%[176 µM]	/
CC(C)N(CCCNC(=O)c1ccc(N2CCCC2=O)cc1)Cc1ccccc1	-21%	9%[59 µM]	9%	0%	-6%
Cc1cccc(CN2CCCC(O)(CNCc3ncccc3C)C2=O)c1 (centres undefined)	/	/	/	89%	/
